In all, about 65,000 compounds went through this assay and about 640 (0.98%) were called active.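 The calls were made as follows: active = inhibition above a set limit, the mean inhibition across every tested compound plus 3 SD (cut at about 29% in these data); inactive = the rest.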 Shown is part of a subset that was picked to be rich in actives.
Biological target: 5-hydroxytryptamine receptor 1E (Homo sapiens) (UniProt P28566)
Test: 5-HT1E receptor antagonists, primary screen, cell-based, HTS (AID 571);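 also: signal is the 460 over 535 nm emission ratio of beta-lactamase substrate; 0% = agonist plus DMSO wells and 100% = wells without agonist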
Conditions: CHO 5-HT1E Ga15 NFAT-bla reporter, FRET, antagonist; at 6 µM; stronger effect = higher value

Sequence of 5-hydroxytryptamine receptor 1E (Homo sapiens) (P28566 whole entry, looked up): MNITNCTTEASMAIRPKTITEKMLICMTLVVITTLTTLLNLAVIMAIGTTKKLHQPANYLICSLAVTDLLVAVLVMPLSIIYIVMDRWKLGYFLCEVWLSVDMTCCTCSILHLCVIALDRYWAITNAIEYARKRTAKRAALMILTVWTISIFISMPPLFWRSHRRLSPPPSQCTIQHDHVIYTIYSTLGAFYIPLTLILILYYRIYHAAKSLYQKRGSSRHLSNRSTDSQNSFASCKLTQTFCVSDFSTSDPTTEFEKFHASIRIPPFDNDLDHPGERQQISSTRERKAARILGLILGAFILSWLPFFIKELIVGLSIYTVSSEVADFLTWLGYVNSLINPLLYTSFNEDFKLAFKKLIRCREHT

inhibition, active:
Cc1ccc(-n2nc(-c3ccco3)cc2C(=O)NCc2cccnc2)cc1 30.4%, CC(C)OCCCNc1ncnc2c1[nH]c1ccc(F)cc12 35%, Fc1ccc2[nH]c3c(N4CCSCC4)ncnc3c2c1 54.9%, CCOC(=O)N1CCN(S(=O)(=O)c2ccc(C(=O)Nc3ccc(F)cc3F)cc2)CC1 38.3%, CC(=O)c1ccc(Oc2cc(C)nc(-n3nc(C)cc3C)n2)cc1 78.3%, Cc1ccc(-c2c3c(=O)n(C)c(=O)n(C)c3cn2-n2cnnc2)cc1 30.5%, Cc1nn(Cc2ccc(Cl)c(Cl)c2)c(C)c1NC(=O)c1cc(C2CC2)on1 34.3%, CCOc1cc(C(=O)N2CCc3cc(OC)c(OC)cc3C2)ccc1OC(F)F 90.1%, COc1cccc(C(=O)Nc2c3c(nn2-c2cccc(C)c2C)CS(=O)(=O)C3)c1OC 29.9%, COc1cccc(-c2cc3nc4c(c(N5CCC6(CC5)OCCO6)n3n2)CCCC4)c1 28.7%, COc1ccc(OC)c(N=Cc2c(O)[nH]c3ccccc23)c1 39.8%, CCCOc1ccccc1C1CC(=O)Nc2cc3c(cc21)OCO3 (stereo not drawn) 52.8%

inhibition, inactive:
Fc1ccc2[nH]c3c(N4CCN(Cc5ccc6c(c5)OCO6)CC4)ncnc3c2c1 27.4%, Cc1cc(C)n2nc(C(=O)Oc3ccc4c(c3)OCO4)nc2n1 -5.31%, Cc1ccccc1NC(=O)Cc1nnc(SCC(=O)N2CCN(c3ccccc3)CC2)n1C 2.63%, O=S(=O)(c1ccccc1)N(CC(O)CN1CCCCC1)c1ccccc1 (stereo not drawn) -17.2%, O=C(Nn1cc(C(=O)N2CCN(c3ccccc3F)CC2)c2ccccc2c1=O)c1cnccn1 3.04%, COCCNc1nc(-n2nc(C)cc2C)nc2sc3c(c12)CCCC3 22.7%, Cn1c(=O)[nH]c(=O)c2c1nc(N1CCN(CCO)CC1)n2CCSc1nc2ccccc2s1 -9.93%, CCOC(=O)N1CCC(NC(=O)CN2C(=O)COc3ccc(C(C)(C)C)cc32)CC1 -7.21%, Cc1ccc(C(c2nnnn2C(C)(C)C)N2CCc3ccccc3C2)cc1 (stereo not drawn) -3.9%, C[C@H](NC(=O)OC(C)(C)C)c1nnc(SCC(N)=O)o1 -6.77%, CCn1c2c(c3ccc(OC)cc31)CCCC2=O 4.52%, N=c1n(Cc2ccc(Cl)cc2)c2ccccc2n1CC(O)c1ccco1 (stereo not drawn) -1.68%, Cc1ccc(Nc2cc(=O)n(C3CCCCC3)c(=O)[nH]2)cc1C -5.13%, C[N+](C)(C)CCOP(=O)([O-])OC[C@H](O)CO -4.74%, Cc1cc(C)n(-c2ccc(Cl)c(C(=O)O)n2)n1 4.5%, CCOC(=O)c1ccc(-c2ccc(C(=O)Nc3cccnc3)o2)cc1 10.9%, CCSC1=C(C#N)C(=O)n2c1cc1c2CCCC1 -0.37%, CCOC(=O)c1cc(-c2nnc(-c3cc(OC)c(OC)c(OC)c3)o2)c(C)nc1C -9.6%, CCCCOC(=O)c1ccc(N2C(=O)CC(N3CCN(C/C=C/c4ccccc4)CC3)C2=O)cc1 (stereo not drawn) -8.79%, COc1ccc(CSc2nc(N3CCOCC3)c3c(c2C#N)CC(C)(C)OC3)cc1 -10.9%, CCCCCC(=O)Nc1ccc2oc(-c3ccncc3)nc2c1 4%, Cc1cccc(NC(=O)CN2CCCN(S(=O)(=O)c3ccc(Br)s3)CC2)c1 12.7%, O=C(Cn1nnc2ccccc2c1=O)Nc1cc(C(F)(F)F)ccc1N1CCOCC1 5.96%, COc1ccc(CCNC(=O)c2ccc3c(c2)NC(=O)C(N2CCOCC2)S3)cc1OC (stereo not drawn) -4.16%, COc1ccc(N(CC(=O)NC2CCCCCCC2)S(=O)(=O)c2c(C)nn(C)c2C)cc1 -13.7%, COC(=O)c1ccccc1NC(=O)Cn1nc(C(F)(F)F)c2c1CCC2 -3.25%, CCc1nnc(NC(=O)c2nc3nccc(C)n3n2)s1 -0.48%, N#Cc1nc(-c2ccc(OCc3ccccc3)cc2)oc1NCCCN1CCOCC1 0.01%, CN1CCN(Cc2nc3c(c(=O)n(C)c(=O)n3C)n2Cc2cccc3ccccc23)CC1 1.52%, CCCn1c(C(O)c2ccc(OCC)cc2)nc2ccccc21 (stereo not drawn) -10.8%, Cc1cccc(-n2nc3c(c2NC(=O)c2ccc(Br)o2)CSC3)c1C -0.62%, O=C1CCCN1CCCNc1ncnc2c1[nH]c1ccccc12 4.24%, CCc1nc(N2CCN(c3nc(C)cc(C)n3)CC2)c2oc3ccccc3c2n1 4.92%, O=C(Nc1ccccc1N1CCCCC1)c1cccc(F)c1 -0.39%, O=C(CC1CCCCC1)Nc1c2c(nn1-c1ccc(F)cc1)CS(=O)(=O)C2 3.57%, CCN(CC)C(=O)N1CCN(C(=O)c2ccc(C)cn2)CC1 -13.6%, Cc1cccc(-n2c(O)c(C=Nc3ccccc3N)c(=O)[nH]c2=O)c1 -5.35%, O=C(CNS(=O)(=O)c1cccc(C(F)(F)F)c1)Nc1ccccc1F -3.72%, COc1ccccc1N1CCN(Cc2nnnn2CCc2ccccc2)CC1 -0.82%, COc1ccc(Br)cc1S(=O)(=O)N1CCN=C1C -3.84%, Cc1c(C(=O)NCCN2CCOCC2)sc2nc(-c3ccc(F)cc3)cn12 -2.05%, Cc1ccccc1NC(=O)c1cc(S(=O)(=O)N2CCOCC2)cs1 -6.32%, COC(=O)c1ccc(NC(=O)CSc2nnc(-c3ccncc3)n2C)cc1 -4.91%, COc1ccc(S(=O)(=O)NC(CC(=O)NCc2ccccc2OC)c2ccco2)cc1 (stereo not drawn) -1.55%, Cc1nnc2sc(-c3ccco3)nn12 -3.05%, CCOc1ccccc1NC(=O)C1CCC(CNc2c(N3CCOCC3)c(=O)c2=O)CC1 (stereo not drawn) -7.97%, CC1(C)Oc2ccc3ccc(=O)oc3c2/C(=C/NCCO)C1=O -8.4%, COc1cc(NS(=O)(=O)c2ccccc2)ccc1-n1nc(C)cc1C -6.22%, COc1cc(N=Cc2c(O)[nH]c3ccccc23)cc(OC)c1OC 4.31%, COc1ccc(CCn2c(NCCCN3CCOCC3)nc3c2c(=O)[nH]c(=O)n3C)cc1 -6.49%, COC(=O)c1c(NC(=O)CSc2nc3c(c(=O)n(C)c(=O)n3C)n2C(C)C)sc(C)c1C -1.61%, CCOc1ccc(C(=O)Nc2ccncc2)cc1 5.74%, O=C(CSc1nnc(-c2c[nH]c3ccccc23)n1-c1ccc(F)cc1)NCc1ccco1 6.88%, CCC(C)NC(=O)N[C@@H](CCSC)C(=O)O (stereo partly drawn) -2.48%, Cc1ccc(SCc2cc(=O)[nH]c(N3CCCCC3)n2)cc1 2.38%, CCn1c(=O)cc(OCC(=O)NCCCN2CCN(c3cccc(Cl)c3)CC2)c2ccccc21 -1.38%, O=C(CSc1nnc(-c2cccnc2)n1Cc1ccco1)c1ccc(Cl)cc1 11%, Cc1ccc(N(CC(O)CN2CCCC2)S(=O)(=O)c2ccccc2)cc1 (stereo not drawn) -0.23%, O=C(CN1C(=O)CSc2ncccc21)N1CCOCC1 16.6%, COCCNC(=O)C(c1ccc(C)o1)N(Cc1cccs1)C(=O)c1snc(C(N)=O)c1N (stereo not drawn) -3.57%, O=C(Nc1cccc(F)c1)c1ccc(S(=O)(=O)N2CCCC2)cc1 -2.92%, COc1cc(C(=O)N(Cc2ccc(N(C)C)cc2)C2CCS(=O)(=O)C2)cc(OC)c1OC (stereo not drawn) -0.54%, Cn1cccc1Cc1nnc(SCC(=O)NCc2ccc3c(c2)OCO3)n1CCc1ccccc1 -2.19%, Fc1ccc2nc(N3CCCCC3)sc2c1 1.55%, Cc1cccc(CSc2nnc(Cn3c(=O)sc4ccccc43)n2C)c1 -7.45%, O=C(CNC(=O)c1ccc(Cl)cc1Cl)NCC(=O)Nc1ccccc1N1CCOCC1 5.85%, Cc1cc(=O)oc(C)c1C(=O)NC1CC(C)(C)NC(C)(C)C1 -4.29%, CN(C)CCCNC(=O)c1ccc2[nH]c3ccccc3c2c1 -3.46%, COC(=O)c1ccc(CSc2ccccc2C)o1 1.46%, CC(C)c1nc(N2CCOCC2)c(C#N)c2c1COC(C)(C)C2 10.4%, COc1c(C)cccc1C(=O)Nc1cc(Cl)ccc1N1CCOCC1 0.53%, NC(=O)C1(N2CCCCC2)CCN(C(=O)c2ccc(C#Cc3ccccc3)o2)CC1 2.52%, C=CCn1c(COc2ccccc2C)nnc1SCC(=O)O 10.3%, O=C(CCSCCc1ccccn1)Nc1nccs1 -8.42%, Nc1nonc1-c1nc2ccccc2n1CCC(=O)O 7.28%, COc1cc(OC)c(C(=O)Nc2ccc(N(C)C)cc2)cc1OC -7.5%, COc1ccc2[nH]c3c(=O)n(Cc4ccco4)cnc3c2c1 9.2%, CC(C)C[C@H](NC(=O)NCCc1ccc(Cl)cc1)C(=O)O 0.25%, CCOc1cc(-c2noc(CCC(=O)N3CCOCC3)n2)ccc1OC 8.36%, COC(=O)C1(S(=O)(=O)C2(C(=O)OC)CCCC2)CCCC1 -13%, COc1ccc2c(c1OC)C(=O)N(c1ncn[nH]1)C2 -0.04%, Cn1cnc2c1c(=O)n(Cc1c(Cl)cccc1Cl)c(=O)n2C 5.12%, COc1cc2c(cc1OC)C(c1ccc(C)o1)CC(=O)N2 (stereo not drawn) 11.3%, Cc1cccc(NC(=O)CSc2nnc(NC(=O)CN3CCOCC3)s2)c1 -3.22%, Oc1ccc2nc(Cc3ccccc3)[nH]c2c1 -16.1%, COc1ccc(-c2c3c(=O)n(C)c(=O)n(C)c3cn2-c2cccc(OC)c2)cc1 6.73%

Reference: PubChem BioAssay AID571 (The Scripps Research Institute Molecular Screening Center, 2007)
